From PubChem BioAssay AID652154 (Broad Institute, 2013)
Out of some 360,000 compounds screened, about 4,200 (1.2%) were called active.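 Rule for the calls: active = mean replicate inhibition at least 60% with every replicate also reaching 60%; inconclusive = only one of the two criteria is met; inactive = mean below 60% and not all replicates reaching 60%.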 The entries come from a sample that favours actives as a whole.

Experiment: PAX8 transcriptional activity inhibition in RMG-I – RMG-I cells, luciferase, single concentration, primary screen (AID 652154);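 note: luciferase light reporting Pax8 driven TPO promoter activity; plate controls were median of neutral control wells for no effect and mitoxantrone controls for full effect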
Conditions: RMG-I TPO-luciferase reporter, SteadyGlo, 24 h; at 12.6 µM; hits give high values

inhibition, inactive:
CC(=O)N(C)C[C@@H]1Oc2cc(-c3cccnc3)ccc2S(=O)(=O)N([C@H](C)CO)C[C@H]1C -6.51%, Clc1ccc2nc(-c3ccccc3)nc(C(Cl)Cl)c2c1 32.4%, CC(C)C#Cc1ccc2c(c1)O[C@@H](CN(C)C(=O)NC(C)C)[C@H](C)CN([C@H](C)CO)S2(=O)=O -13.2%, COc1ccc(CN(C)C[C@@H]2OCCCC[C@@H](C)Oc3ccc(NC(=O)Nc4ccc(OC)cc4)cc3C(=O)N([C@@H](C)CO)C[C@@H]2C)cc1 -12.3%, C[C@H](CO)N1C[C@H](C)[C@@H](CN(C)C(=O)NC2CCCCC2)Oc2c(NC(=O)Nc3ccc(F)cc3)cccc2C1=O -8.27%, C[C@@H]1CCCCO[C@H](CN(C)C(=O)NC2CCCCC2)[C@H](C)CN([C@@H](C)CO)C(=O)c2cc(NC(=O)Nc3ccc(F)cc3)ccc2O1 52.5%, CC1=C(C(=O)OC2CCCCC2)C(c2ccccc2F)NC(=O)N1 (stereo unspecified) 23.9%, COc1cccc(C#Cc2ccc([C@@H]3[C@H](C#N)N[C@H]3CO)cc2)c1 -230%, CN(Cc1cccs1)C(=O)CN1C(=O)c2ccccc2S1(=O)=O -105%, CN1[C@@H]2CN(C(=O)c3ccc(F)cc3)c3ccccc3[C@@H]2[C@@H]1CO -1.94%, O=C(COC(=O)/C=C/c1cccc(Cl)c1)NCc1cccs1 6.69%, O=C(C1CCCC1)N1CCCCN2[C@@H](CO)[C@H](c3ccc(-c4cccc(F)c4)cc3)[C@@H]2C1 6.9%, C/C=C/c1cnc2c(c1)C(=O)N([C@@H](C)CO)C[C@@H](C)[C@@H](CN(C)C(=O)C1CCOCC1)O2 -0.814%, Cc1ccc(-c2cnc3c(c2)C(=O)N([C@H](C)CO)C[C@H](C)[C@@H](CN(C)C(=O)c2cccc(F)c2)O3)cc1 6.03%, COCC(=O)Nc1ccc2c(c1)OC[C@@H](C)N(C(=O)CC1CC1)C[C@@H](C)[C@@H](OC)CN(C)C2=O -0.715%, O=C(C[C@@H]1CC[C@@H](NC(=O)CC2CC2)[C@H](CO)O1)NCc1ccc(-c2ccccc2)cc1 2.89%, Cc1ccc(S(=O)(=O)Nc2ccc3c(c2)C(=O)N([C@H](C)CO)C[C@@H](C)[C@H](CN(C)Cc2ccccc2)OCCCC[C@H](C)O3)cc1 45.2%, CO[C@@H]1CN(C)C(=O)c2ccc(NC(=O)Nc3c(C)noc3C)cc2OC[C@H](C)N(CC2CC2)C[C@H]1C 4.7%, COCC(=O)Nc1ccc2c(c1)OC[C@H](C)N(C(=O)c1cnccn1)C[C@@H](C)[C@H](OC)CN(C)C2=O -7.83%, COc1cc(OC)c(C(=O)Nc2ccccc2-c2ccccc2)cc1OC -10.7%, CC(=O)NC[C@H]1[C@H](c2ccc(C3=CCCCC3)cc2)[C@@H](CO)N1C(=O)NC(C)C -0.865%, Cc1ccc(C)c(S(=O)(=O)N2CCN(CC(=O)Nc3ccc([N+](=O)[O-])cc3)CC2)c1 6.46%, O=C(C[C@H]1C=C[C@H](NC(=O)CC2CC2)[C@H](CO)O1)NCc1ccc(Cl)cc1 0.511%, CCC(=O)N(C)C[C@@H]1Oc2cc(-c3ccccc3OC)ccc2S(=O)(=O)N([C@H](C)CO)C[C@H]1C -9.48%, C[C@@H]1CN([C@H](C)CO)C(=O)Cc2cc(NC(=O)Nc3ccccc3)ccc2O[C@H]1CN(C)Cc1ccc(Cl)c(Cl)c1 8.31%, O=C(C[C@H]1CC[C@@H]2[C@H](COC[C@@H](O)CN2C(=O)Nc2ccc(C(F)(F)F)cc2)O1)NCCc1ccncc1 -6.11%, O=C(NS(=O)(=O)c1cccs1)[C@H]1O[C@@H](n2ccc(=O)[nH]c2=O)[C@H](O)[C@@H]1O -7.69%, Cc1c(C)n(Cc2ccc(Cl)cc2)c2ccc(C(=O)NCCCN3CCOCC3)cc12 15.4%, COc1cccc(S(=O)(=O)N[C@H]2CC[C@H](CC(=O)NC3CCC3)O[C@H]2CO)c1 -7.93%, Cc1ccc(N)cc1CN1CCN(c2ncc(Cc3ccccc3)cn2)CC1 -0.199%, C[C@@H]1CN([C@H](C)CO)C(=O)c2cc(C3=CCCCC3)cnc2O[C@@H]1CN(C)C(=O)c1ccc2c(c1)OCO2 -9.44%, Cc1ccc(NC(=O)Cn2nnc(C(=O)NCc3ccco3)c2N)c(C)c1 8.75%, CCCc1cn(CC[C@@H]2CC[C@@H](NC(=O)C3CC3)[C@H](CO)O2)nn1 -17.8%, Cc1ccc(S(=O)(=O)Nc2cccc3c2O[C@@H](CN(C)S(=O)(=O)c2c(C)noc2C)[C@@H](C)CN([C@H](C)CO)C3=O)cc1 -20.1%, O=C(Nc1ccccc1)N1CCCCN2[C@H](CO)[C@@H](c3ccc(C#Cc4ccccn4)cc3)[C@H]2C1 10.2%, C[C@H]1CN([C@@H](C)CO)S(=O)(=O)c2ccc(C#CC3CCCC3)cc2O[C@H]1CN(C)C(=O)Cc1ccncc1 32.9%, COc1cccc(-c2ccc3n(c2=O)C[C@H]2[C@H](CO)[C@@H](C(=O)N4CCCCC4)N(C)[C@@H]32)c1 10.3%, COc1ccc(S(=O)(=O)Nc2cccc3c2O[C@@H](CN(C)C(=O)Nc2ccccc2)[C@@H](C)CN([C@H](C)CO)C3=O)cc1 11%, O=C(CC1CC1)N1CC(=O)N2[C@H](CO)[C@H](c3ccc(C#Cc4ccc(F)cc4)cc3)[C@@H]2C1 2.13%, CC(=O)Nc1cccc(NC(=O)c2ccc3c(c2)CCN3S(C)(=O)=O)c1 -7.18%, C[C@@H]1CN([C@H](C)CO)C(=O)Cc2cc(NC(=O)Nc3ccc4c(c3)OCO4)ccc2O[C@H]1CN(C)Cc1ccc(C(F)(F)F)cc1 13.6%, O=C(COc1ccc(-n2cnnn2)cc1)Nc1ccccc1Cl -3.21%, Cc1csc(NC(=O)CSc2nc(=O)cc(N)n2-c2ccc(F)cc2)n1 -0.606%, O=C(c1cccc(F)c1)N1CCCCN2[C@@H](CO)[C@H](c3ccc(-c4cncnc4)cc3)[C@@H]2C1 2.95%, O=C(C1CC1)N1CCCCN2[C@H](C1)[C@@H](c1ccc(-c3cccc(F)c3)cc1)[C@@H]2CO 4.79%, CCOc1ccc(/C=C/C(=O)N(CC)CC(=O)NCc2cccs2)cc1OC 10.8%, CC1CCCCC1NC(=O)COc1ccc(C#N)cc1 (stereo unspecified) -9.56%, C[C@@H]1CN([C@H](C)CO)C(=O)c2cc(N(C)C)ccc2O[C@@H](C)CCCCO[C@@H]1CN(C)C(=O)CCCN(C)C -0.0835%, COc1ccc(NC(=O)Nc2ccc3c(c2)C(=O)N([C@@H](C)CO)C[C@H](C)[C@H](CN(C)CC2CCCCC2)O3)cc1 -0.963%, C[C@H](NC(=O)C[C@H]1CC[C@H]2[C@@H](COC[C@H](O)CN2C(=O)Nc2cc(Cl)cc(Cl)c2)O1)c1ccccc1 3.71%, C[C@H](NC(=O)C[C@H]1C=C[C@H](NS(=O)(=O)c2cccc(F)c2)[C@@H](CO)O1)c1ccccc1 -17.2%

inhibition, active:
COc1ccc(S(=O)(=O)N(C)C[C@H]2OCCCC[C@H](C)Oc3ccc(NS(=O)(=O)c4ccc(F)cc4)cc3C(=O)N([C@@H](C)CO)C[C@@H]2C)cc1 75.4%, C[C@H]1CCCCO[C@@H](CN(C)C(=O)Nc2cccc3ccccc23)[C@@H](C)CN([C@@H](C)CO)C(=O)c2cc(NS(=O)(=O)c3ccc(Cl)cc3)ccc2O1 71.8%, Cn1c(=O)[nH]c(=O)c2c1nc(N1CCN(C(c3ccccc3)c3ccccc3)CC1)n2CCO 84.2%, CN(C)CCNC(=O)c1cccc(-c2cnc3c(NC=O)cc(-c4cccc(C(F)(F)F)c4)cn23)c1 109%, C[C@H](CO)N1C[C@H](C)[C@@H](CN(C)S(=O)(=O)c2cccc(F)c2)OCc2ccccc2-c2c(n(C)c3ccccc23)C1=O 83.4%, Cc1ccnc(NC(=O)C2CCN(S(=O)(=O)c3c(C)c(C)cc(C)c3C)CC2)c1 74.9%, S=c1[nH]nc(-c2cccnc2)n1/N=C/C(Cl)=C\c1ccccc1 72.4%, Cc1ccc(S(=O)(=O)Nc2ccc3c(c2)CC(=O)N([C@H](C)CO)C[C@@H](C)[C@H](CN(C)Cc2ccc(C(F)(F)F)cc2)O3)cc1 70.8%, O=C(NCc1nnnn1-c1ccc(Cl)cc1)c1ccc([N+](=O)[O-])o1 77.5%, COc1ccc2[nH]c(C(=O)N/N=C/c3cc(OC)c(OC)c(OC)c3)cc2c1 85.3%, Cc1ccc(S(=O)(=O)Nc2ccc3c(c2)C(=O)N([C@H](C)CO)C[C@@H](C)[C@H](CN(C)S(=O)(=O)c2ccc(C)cc2)OCCCC[C@@H](C)O3)cc1 71.3%, CC1(C)CC(N2CCN(C(c3ccccc3)c3ccccc3)CC2)=CC(=[N+]2CCCCC2)C1 94.1%, CCCC#Cc1ccc([C@H]2[C@@H](CO)N3CCCCN(S(=O)(=O)Cc4ccccc4)C[C@H]23)cc1 86.5%, COc1cccc(/C=N/Nc2cc(C)nc(-c3ccccc3O)n2)c1O 90.5%, CN(O)C(=S)c1ccccc1 82%
